The values that follow come from PubChem BioAssay AID720597 (Broad Institute, 2013).

Results with a measured potency or affinity are listed apart. Activity calls are given as the source filed them.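 The calls were made as follows: active = fitted half-maximal dose no more than twice the top valid tested dose, for compounds that lower signal; inconclusive = fit invalid, or curve flat with activity between -70 and -30; inactive = potency past limit, curve flat within ±30, or signal increasing.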

Chain of NAD-dependent protein deacylase sirtuin-5, mitochondrial (Homo sapiens) (Q9NXA8 whole entry, looked up): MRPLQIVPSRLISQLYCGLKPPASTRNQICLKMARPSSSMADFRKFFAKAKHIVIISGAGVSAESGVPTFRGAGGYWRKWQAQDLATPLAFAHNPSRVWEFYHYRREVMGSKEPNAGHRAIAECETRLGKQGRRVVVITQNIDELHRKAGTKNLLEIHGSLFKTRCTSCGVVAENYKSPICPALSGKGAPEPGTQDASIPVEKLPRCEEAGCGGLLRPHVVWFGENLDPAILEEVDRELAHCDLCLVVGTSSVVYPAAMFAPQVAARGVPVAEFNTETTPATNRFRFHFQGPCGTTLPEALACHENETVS

This experiment addresses NAD-dependent protein deacylase sirtuin-5, mitochondrial (Homo sapiens) (UniProt Q9NXA8). Description: SIRT5 deacylase inhibitors, dose response, biochemical, fluorescence imaging, cherry-pick, set 6 (AID 720597).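 Also: lower AMC signal can also come from blocking the trypsin step; 0% = median of neutral control wells and -100% = median of positive control wells.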 The following applies: Purified SirT5, succinyl-peptide-AMC/trypsin fluorescence; series mostly up to 15 µM; activity change, negative = inhibition: at the top concentration.
`CCN(C[C@H]1[C@@H](c2ccc(-c3ccccc3F)cc2)[C@@H](CO)N1C(C)=O)C(C)=O`: the “activity change, negative = inhibition” value is -4.98% (inactive).
Then `Cc1cc(C(=O)Nc2cccc3c2O[C@@H](CN(C)Cc2ccc(Oc4ccccc4)cc2)[C@H](C)CN([C@H](C)CO)C3=O)n(C)n1`, with 6.07% (inactive); and `COc1ccc(S(=O)(=O)N(C)C[C@H]2Oc3cc(C#CC4CC4)ccc3S(=O)(=O)N([C@@H](C)CO)C[C@@H]2C)cc1`, with 11.5% (inactive); and `C[C@H](CO)N1C[C@H](C)[C@@H](CN(C)Cc2ccc(Cl)c(Cl)c2)Oc2ccc(NS(=O)(=O)c3ccccc3)cc2CC1=O`, with -21% (inactive).
For the compound `C[C@@H]1CN([C@@H](C)CO)C(=O)c2cc(NC(=O)Nc3cccc4ccccc34)ccc2O[C@@H](C)CCCCO[C@@H]1CN(C)S(=O)(=O)c1ccc(Cl)cc1`, the “activity change, negative = inhibition” value is 7.77% (inactive).
As to `CCCC#Cc1ccc2c(c1)O[C@@H](CN(C)C(=O)c1ccccc1F)[C@@H](C)CN([C@@H](C)CO)S2(=O)=O`, the “activity change, negative = inhibition” value is 9.71% (inactive).
The figure for `COc1ccc(CN(C)C[C@H]2OCCCC[C@H](C)Oc3ccc(N(C)C)cc3C(=O)N([C@H](C)CO)C[C@H]2C)cc1` is 13.1% (inactive); for `COc1ccc(NC(=O)Nc2ccc3c(c2)C(=O)N([C@H](C)CO)C[C@H](C)[C@@H](CN(C)Cc2ccc(C(F)(F)F)cc2)O3)cc1` it is -6.42% (inactive); for `O=C(c1cnccn1)N1CC(=O)N2[C@@H](CO)[C@H](c3ccc(C#CC4CC4)cc3)[C@@H]2C1` it is 22.1% (inactive).
Take `C[C@H](CO)N1C[C@H](C)[C@@H](CN(C)Cc2ccc(Cl)c(Cl)c2)Oc2ccc(NC(=O)CCCCCC(=O)Nc3ccccc3N)cc2CC1=O`: the “activity change, negative = inhibition” value is 3.52% (inactive).
For `C[C@H]1CN([C@@H](C)CO)C(=O)c2c(c3ccccc3n2C)-c2ccccc2CO[C@H]1CN(C)Cc1cccc2c1OCCCO2`, the “activity change, negative = inhibition” value was 0.028% (inactive).
Then `CC(C)NC(=O)NCC[C@H]1CC[C@@H](NS(=O)(=O)c2ccc(-c3ccccc3)cc2)[C@H](CO)O1`, with -21.9% (inactive); and `C[C@H]1CN([C@@H](C)CO)C(=O)c2cc(NC(=O)Cc3ccccc3)ccc2O[C@@H]1CN(C)Cc1ccc(Oc2ccccc2)cc1`, with -6.95% (inactive); and `C[C@@H]1CCCCO[C@H](CN(C)Cc2ccc(C(=O)O)cc2)[C@H](C)CN([C@H](C)CO)C(=O)c2cc(NS(=O)(=O)c3cccs3)ccc2O1`, with -13.8% (inactive).
Consider `Cc1ccc(S(=O)(=O)N(C)C[C@@H]2OCc3ccccc3-c3c(n(C)c4ccccc34)C(=O)N([C@H](C)CO)C[C@@H]2C)cc1`, for which the “activity change, negative = inhibition” value was -22% [at 16 µM] (inactive).
The figure for `Cc1noc(C)c1S(=O)(=O)Nc1ccc2c(c1)CC(=O)N([C@H](C)CO)C[C@H](C)[C@H](CN(C)Cc1ccncc1)O2` is -7.37% (inactive).
The figure for `Cc1noc(C)c1NC(=O)N(C)C[C@H]1OCCCC[C@@H](C)Oc2ccc(NS(=O)(=O)c3c(C)noc3C)cc2C(=O)N([C@H](C)CO)C[C@@H]1C` is 0.04% [at 16 µM] (inactive).
Take `CN(C[C@H]1[C@@H](c2ccc(C3=CCCC3)cc2)[C@@H](CO)N1CCC(F)(F)F)S(C)(=O)=O`: the “activity change, negative = inhibition” value is 41.9% (inactive).
With `C[C@H]1CN([C@@H](C)CO)C(=O)c2cc(C#CCN(C)C)cnc2O[C@H]1CN(C)S(=O)(=O)c1ccccc1`, the “activity change, negative = inhibition” value is -12.4% (inactive).
On to `COc1ccc(CN2C[C@@H](O)COC[C@H]3O[C@H](CC(=O)NCCN4CCCC4)CC[C@@H]32)cc1`, for which the “activity change, negative = inhibition” value is -17.3% (inactive).
As for `O=C(NC1CCCCC1)[C@@H]1[C@@H](CO)[C@@H]2Cn3c(cccc3=O)[C@@H]2N1CC1CCCC1`, the “activity change, negative = inhibition” value was 19.3% (inactive).
Turning to `CC(C)NC(=O)Nc1ccc2c(c1)C(=O)N([C@@H](C)CO)C[C@H](C)[C@H](CN(C)C(=O)NC(C)C)OCCCC[C@@H](C)O2`, the “activity change, negative = inhibition” value is 7.8% (inactive).
`CN(C)C(=O)[C@@H]1[C@@H](CO)[C@@H]2Cn3c(ccc(-c4ccccc4)c3=O)[C@@H]2N1Cc1ccccc1`: the “activity change, negative = inhibition” value is -1.33% (inactive).
Regarding `Cc1cccc(S(=O)(=O)N(C)C[C@@H]2OCc3ccccc3-c3c(n(C)c4ccccc34)C(=O)N([C@H](C)CO)C[C@@H]2C)c1`, the “activity change, negative = inhibition” value was -6.71% (inactive).
Then `C[C@H](CO)N1C[C@H](C)[C@@H](CN(C)S(=O)(=O)c2ccccc2)Oc2c(cccc2N(C)C)C1=O`, with 2.92% (inactive); and `COc1ccc(C#Cc2ccc([C@@H]3[C@H]4CN(C(=O)c5cccnc5)CC(=O)N4[C@H]3CO)cc2)cc1`, with 4.01% (inactive).
The figure for `COc1ccccc1NC(=O)N[C@H]1CC[C@@H](CCNS(=O)(=O)c2ccc(F)cc2)O[C@@H]1CO` is -3.7% (inactive); for `COc1ccc(C#Cc2ccc3c(c2)[C@]2(C(=O)N3)[C@H](C(=O)N3CCN(c4ncccn4)CC3)[C@H]3C(=O)O[C@H](c4ccccc4)[C@H](c4ccccc4)N3[C@@H]2c2ccc(OCCO)cc2)cc1` it is 11% (inactive); for `COc1ccc(NC(=O)Nc2cccc3c2O[C@@H](CN(C)Cc2ccc(C(F)(F)F)cc2)[C@@H](C)CN([C@H](C)CO)C3=O)cc1` it is -31.3% (inactive).
The figure for `C[C@@H]1CN([C@H](C)CO)C(=O)c2cccc(NC(=O)CCCCCC(=O)Nc3ccccc3N)c2O[C@H]1CN(C)Cc1ccc(Oc2ccccc2)cc1` is -13% (inactive); for `Cc1ccc(-c2ccc3c(c2)O[C@H](CN(C)Cc2cccnc2)[C@H](C)CN([C@H](C)CO)S3(=O)=O)cc1` it is 1.72% (inactive); for `C[C@H](CO)N1C[C@H](C)[C@@H](CN(C)Cc2ccc(Oc3ccccc3)cc2)Oc2ccc(NC(=O)Cc3ccccc3)cc2C1=O` it is -0.649% (inactive).
Take `C[C@H](CO)N1C[C@H](C)[C@@H](CN(C)C(=O)c2ccc3c(c2)OCO3)Oc2cc(/C=C/c3ccccc3)ccc2S1(=O)=O`: the “activity change, negative = inhibition” value was 30.9% (inactive).
Take `COc1ccccc1-c1ccc([C@@H]2[C@@H]3CN(S(=O)(=O)c4ccc(-c5ccccc5)cc4)C[C@H]2N3)cc1`: the “activity change, negative = inhibition” value is 29.3% (inactive).
Then `Cc1ccc(S(=O)(=O)Nc2ccc3c(c2)C(=O)N([C@@H](C)CO)C[C@H](C)[C@@H](CN(C)C(=O)Nc2ccc(C(F)(F)F)cc2)OCCCC[C@@H](C)O3)cc1`, with 20.9% (inactive).
Turning to `Cc1ccc(S(=O)(=O)Nc2ccc3c(c2)C(=O)N([C@@H](C)CO)C[C@H](C)[C@@H](CN(C)S(=O)(=O)c2ccc(F)cc2)OCCCC[C@@H](C)O3)cc1`, the “activity change, negative = inhibition” value is -1.33% (inactive).
Regarding `CCCC#Cc1ccc([C@@H]2[C@H]3CN(S(=O)(=O)Cc4ccccc4)CCCCN3[C@H]2CO)cc1`, the “activity change, negative = inhibition” value is 25.8% (inactive).
`O=C(NCC[C@H]1CC[C@@H](NS(=O)(=O)c2cccc(F)c2)[C@H](CO)O1)C1CCOCC1`: the “activity change, negative = inhibition” value is 14.3% (inactive).
Regarding `C[C@H]1CN([C@@H](C)CO)C(=O)c2cc(NC(=O)CCC(F)(F)F)ccc2O[C@H]1CN(C)Cc1ccc(C(F)(F)F)cc1`, the “activity change, negative = inhibition” value is -26.3% (inactive).
For the compound `CC(C)C#Cc1ccc2c(c1)O[C@@H](CN(C)Cc1ccccn1)[C@H](C)CN([C@H](C)CO)S2(=O)=O`, the “activity change, negative = inhibition” value was 11.1% (inactive).
